We go through 51 molecules from ChEMBL document CHEMBL4513216, “Probing the Open Global Health Chemical Diversity Library for Multistage-Active Starting Points for Next-Generation Antimalarials” (ACS Infect Dis, 2020).

The structures appear in SMILES notation. The whole screen tested about 68,000 compounds, of which about 2,700 (4%) showed an effect of 50% or more. This is one part of a sample in which strong results are shown more often than they occur.

The subject of the test is Plasmodium berghei. Nature of the test: Screen against P. berghei liver stage (PbLuc), transformed with Luciferase, at 2uM. The test is classed as functional, HepG2. The conditions noted are these: tested at 2 uM.
For `Cc1nc2c(c(NC3CC3)n1)CCN(C(=O)CCO)CC2`, the INHIBITION was determined as -10.44%.

Take `CC(C)Cc1cc(NC(=O)c2ccccc2)n(C)n1`: the INHIBITION is listed as 49.9%.

As to `Cc1cc(C)n(CC2CCCN2Cc2ncc(C(C)(C)C)o2)n1` (stereo unspecified), the INHIBITION was -11.91%.

Take `Cc1ccc2c(c1)OC(C)CN2C(=O)c1c[nH]c(C)cc1=O` (stereo unspecified): the INHIBITION was found to be -33.29%.

On to `O=C(Nc1cccnc1)c1nn(C2CCS(=O)(=O)C2)c2c1CCCC2` (stereo unspecified), for which the INHIBITION was -0.14%.

On to `COc1cc(COCC2CCN(Cc3cccnc3)CC2)cc(OC)c1`, for which the INHIBITION stood at 20.76%.

For the molecule `O=C(CCn1cncn1)N1C[C@@H]2CC[C@H]1CN(Cc1cccnc1)C2`, the INHIBITION was 44.37%.

For `CCc1sc(-c2nnc(CNCCn3cccn3)o2)cc1C`, the INHIBITION worked out at -19.27%.

Take `CCCNC(=O)c1cc2c(c3ccccc3n2C)n1C(=O)N(C)C`: the INHIBITION was -15.3%.

As for `Cc1csc(C2CCCN(C(=O)c3cccc4c3OCO4)C2)n1` (stereo unspecified), the INHIBITION is reported as 57.11%.

As to `COc1ncc(-c2ccc(C(N)=O)cc2)c(OC)n1`, the INHIBITION is recorded as 29.41%.

With `COc1c(CNCCNC(=O)c2ccc(C)c(F)c2)c(C)nn1C`, the INHIBITION is on record as -45.21%.

On to `O=C(c1ccncc1)N1C[C@H]2CC[C@@H](C1)N(C(=O)N1CCOCC1)C2`, for which the INHIBITION is -58.5%.

Consider `Cc1cc(CS(=O)(=O)NCC2CCCCC2)on1`, for which the INHIBITION is listed as 10.22%.

With `COc1ccc(CNc2cnn(CC(F)F)c2)cc1`, the INHIBITION came to -15.93%.

Turning to `CNC(=O)COC1COC2(CCN(Cc3cccnc3)CC2)C1` (stereo unspecified), the INHIBITION is 28.88%.

With `O=C(NCCn1cccc1)c1c(O)cc(F)cc1F`, the INHIBITION is given as -5.53%.

Take `CC(C)c1ccc(-n2cc(O)c(C(=O)O)n2)cc1`: the INHIBITION worked out at 23.16%.

As for `O=C1CC(c2ccc3ccccc3n2)c2c(n[nH]c2C2CCC2)N1` (stereo unspecified), the INHIBITION is reported as 46.3%.

For the molecule `Cc1c(CN2C[C@@H](O)[C@H](Oc3cccc(F)c3)C2)cnn1C`, the INHIBITION worked out at 55.32%.

Turning to `Cc1cc(Cl)ccc1C(=O)N1C[C@H](C2CC2)[C@@H](N)C1`, the INHIBITION is on record as 60.42%.

In the case of `COc1ccc(NC(=O)c2ccccc2NCc2ncnn2C)cc1`, the INHIBITION is given as -25.35%.

Take `COCCN1C(=O)CCC12CCC(NCc1nccs1)CC2` (stereo unspecified): the INHIBITION is listed as 75.66%.

Consider `CCCc1cc(CN(C)C2CCSCC2)n[nH]1`, for which the INHIBITION is recorded as 36.28%.

Take `Cc1oncc1C(=O)N1CC[C@H]2[C@H]1CCN2S(C)(=O)=O`: the INHIBITION is listed as 15.36%.

On to `Cc1cc(N(C)C)nc(N2CCn3c(nnc3C(C)C)C2)n1`, for which the INHIBITION is -6.64%.

In the case of `CC/C(C)=C/CCN1CCN(C)C2(CCNC(=O)CC2)C1` (stereo unspecified), the INHIBITION amounted to 20.2%.

As to `CN1CCC2(CCN(C(=O)c3ccccc3)CC2)C1`, the INHIBITION is given as 39.18%.

Regarding `Cc1nccn1C1CCCN(C(=O)c2ccc3c(c2)nnn3C)C1` (stereo unspecified), the INHIBITION was determined as 1.61%.

On to `Cc1nc(C2CCCN(C(=O)c3ccco3)C2)no1` (stereo unspecified), for which the INHIBITION was determined as 51.32%.

On to `CCc1nccn1CCC(=O)N1CC(=O)N(c2ccccc2C)CC1C` (stereo unspecified), for which the INHIBITION was 26.21%.

In the case of `CCN(Cc1cccc(F)c1)Cn1nc(C)c2c(C)onc2c1=O`, the INHIBITION is given as 9.17%.

For `c1ccc(C(OCCNC2CCc3ncnn3C2)c2ccccc2)cc1` (stereo unspecified), the INHIBITION stood at 64.71%.

As to `C[C@H]1CN(C(=O)c2cscn2)C[C@@]12CCN(c1ccsc1)C2=O`, the INHIBITION amounted to 55.8%.

Consider `CCn1ccnc1CN1CCNCC1C` (stereo unspecified), for which the INHIBITION is on record as -47.18%.

For `Cc1ccc(-c2nc(CN3CCN(C(=O)C4CC4)CC3)cs2)o1`, the INHIBITION worked out at -21.93%.

Regarding `CCCC(C)NC(=O)c1ccc(-c2ccco2)[nH]c1=O` (stereo unspecified), the INHIBITION is recorded as -1.87%.

For `N#Cc1ccc(CN2CCCN(C(=O)CCn3cncn3)CC2)cc1`, the INHIBITION turned out to be 12.43%.

Consider `CN(CCCNC(=O)NCc1ccncc1)CC(F)(F)F`, for which the INHIBITION was found to be 21.71%.

For `CCOc1cccc(C(=O)N2CCN(c3nccc(OC)n3)CC2)c1`, the INHIBITION is listed as 8.37%.

In the case of `Cc1cccc(CN2C[C@@H]3COC[C@H](NS(C)(=O)=O)[C@@H]3C2)n1`, the INHIBITION was 32.85%.

Turning to `Cc1ncoc1C(=O)N1C[C@H]2CCC[C@@]2(COCc2cccnc2)C1`, the INHIBITION was found to be 30.77%.

Regarding `OCc1ccc(CNc2ccccc2CN2CCC(O)CC2)o1`, the INHIBITION was 5.02%.

`C[C@@H]1CN(C(=O)c2cnc(C3CC3)nc2)CC[C@@]1(O)C1CCOCC1`: the INHIBITION is 11.63%.

Regarding `CCC(O)CNC(=O)c1cc(COc2ccc(OC)cc2Cl)[nH]n1` (stereo unspecified), the INHIBITION was found to be 52.98%.

For `Cc1ccc(S(=O)(=O)N2CCOCC2C(N)=O)c(F)c1` (stereo unspecified), the INHIBITION is 14.17%.

`CCN1CCC(CC(=O)NCCc2nc(C)cc(C)n2)CC1`: the INHIBITION was 3.4%.

Take `CSc1ccc(-c2nc(CN3CCC(NC(C)=O)C3)c(C)o2)cc1` (stereo unspecified): the INHIBITION is given as 52.77%.

As to `CC(C)(C)c1nccc(C2(c3ccccc3Cl)CCNCC2)n1`, the INHIBITION was determined as 2.06%.

`NC(=O)c1nc(CN2CCOC(C(F)(F)F)C2)no1` (stereo unspecified): the INHIBITION was 43.91%.

In the case of `CC(C)Oc1ncc(C(=O)N2CCc3ccc(O)cc3C2)cc1Cl`, the INHIBITION is listed as 11.33%.
